Source: publication PMC5540273 (PLoS ONE, 2017)

Tested on: NEK3
Details: concentration: 1 μM, replicates: in singlicate; n = 1
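Further: KINOMEscan kinase panel screen.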

SMILES | %Inh
COc1ccc(Nc2nccc(N3CCC(NC(=O)C(C)c4ccc(Cl)cc4)CC3)n2)cc1 (stereo not drawn) [GSK1379812] | 53%
CCc1ccc(-c2ccc3c(c2)-c2n[nH]cc2S(=O)(=O)N3C)cc1 | 20%
CC(=O)c1c(C)c2cnc(Nc3ccc(N4CCNCC4)cn3)nc2n(C2CCCC2)c1=O | 36%
Cn1cncc1C(=O)NC1CCN(c2ccnc(Nc3ccc(F)cc3)n2)C1 (stereo not drawn) [GSK1379717] | 21%
CNc1cc(-c2ccc3c(N)n[nH]c3c2)nc(N)n1 [GSK2224810] | 2%
CN1c2ccc(-c3ccc(C(N)=O)cc3)cc2-c2[nH]ncc2S1(=O)=O | 35%
COc1ccc(-c2coc3ccc(-c4nnc(C)o4)cc23)cc1 | 21%
Cc1ccc(NC(=O)Nc2ccccc2F)cc1-c1ccc(C(=O)Nc2ccncc2)cc1 [GSK1398477] | 13%
O=C(Nc1n[nH]c2nc(-c3ccco3)c(Br)cc12)C1CCN(Cc2ccccc2)C1.O=C(O)[C@H](O)[C@@H](O)C(=O)O (stereo not drawn) [SB-742034] | 47%
FC(F)(F)c1ccccc1-c1cc(-c2c[nH]nc2-c2ccccn2)ccn1 [GW679396] | 0%
COc1nccc(-c2c(-c3ccc(F)cc3)ncn2CCCN2CCOCC2)n1 [SB-282852] | 29%
COc1cccc(CNC(=O)NC2CCN(c3ccnc(Nc4ccc(F)cc4)n3)C2)c1 (stereo not drawn) [GSK1379723] | 5%
COC(=O)C(NC(=O)NC1CCN(c2ccnc(Nc3ccc(F)cc3)n2)C1)c1ccccc1 (stereo not drawn) [GSK1379712] | 9%
CNCc1ccc2nc(NC(=O)c3ccc(C(C)(C)C)cc3)cn2c1 | 18%
Cc1ccc(NC(=O)Nc2ccc(Cl)cc2)cc1-c1ccc(C(=O)Nc2ccncc2)cc1 [GSK1398472] | 10%
Cn1cncc1-c1cc2c(Nc3ccc(OCc4ccccc4)cc3)ncnc2cn1 [GW281179] | 0%
Fc1ccc(-c2nc3n(c2-c2ccncc2)CCS3)cc1 [GI98581] | 6%
COc1ccc(CSc2nnc(-c3ccc4ncsc4c3)o2)cc1C(F)(F)F | 29%

SMILES | %Inh
Cc1ccc(NC(=O)Nc2ccccc2)cc1-c1ccc(C(=O)Nc2ccncc2)cc1 [GSK1398471] | 0%
COc1ccc2cc(-c3nc(-c4ccccc4C(C)C)[nH]c3-c3ccncc3)ccc2c1 [SB-660566] | 0%
O=C1NC(=O)C(c2ccc(Cl)cc2)=C1Nc1cccc(Cl)c1 [SB-317651] | 16%
CC(C)c1cc(-c2ccc3c(N)n[nH]c3c2)nc(N)n1 [GSK2250882] | 0%
Cc1c(Cn2c3ccccc3n3c(=O)cc(N4CCOCC4)nc23)cccc1C(F)(F)F [GSK2306394] | 0%
COC(=O)C(Cc1ccccc1)NC(=O)NC1CCN(c2ccnc(Nc3ccc(F)cc3)n2)C1 (stereo not drawn) [GSK1379714] | 1%
CS(=O)(=O)Cc1ccc(Nc2nccc(-c3c(-c4cccc(NC(=O)C5CCCCC5)c4)nn4ncccc34)n2)cc1 [GSK350559] | 32%
Nc1nccc(-c2c(-c3ccc(F)cc3)ncn2C2CCN(Cc3ccccc3)CC2)n1 [SB-219980] | 0%
CC(C)c1ccc(O)cc1Nc1ccnc2ccc(C(F)(F)F)cc12 [GW482059] | 0%
CNc1nc(-c2ccc3c(N)n[nH]c3c2)cc(N2C[C@@H](C(=O)NC3CCCCC3)OC[C@H]2C)n1 [GSK2375584] | 11%
CCn1c(-c2ccccc2)nc2cnccc21 [SB-733416] | 9%
CCCCc1nn2ncccc2c1-c1ccnc(NC2CC2)n1 [GW684374] | 0%
Nc1cccc(-c2ccc3c(N)n[nH]c3c2)n1 [GSK2192730] | 9%
CS(=O)(=O)CCNCc1nc(-c2ccc3ncnc(Nc4ccc(OCc5ccccc5)c(Cl)c4)c3c2)cs1.Cl [GW582764] | 0%
COc1cccc(NC(=O)Nc2ccc(C)c(-c3ccc(C(=O)Nc4ccncc4)cc3)c2)c1 [GSK1398474] | 7%
CC[C@@H]1CO[C@H](C(=O)Nc2ccccc2)CN1c1cc(-c2ccc3c(N)n[nH]c3c2)nc(NC)n1 [GSK2376236] | 4%
COc1ccc(CSc2nnc(-c3ccc4nccn4c3)o2)cc1C(F)(F)F | 0%
Nc1ncnc2occ(-c3ccc4c(c3)CCN4C(=O)Cc3cc(F)ccc3F)c12 [GSK2645446] | 0%

Tested on: NEK4
Details: concentration: 1 μM, replicates: in singlicate; n = 1

SMILES | %Inh
COc1ccc(Nc2nccc(N3CCC(NC(=O)C(C)c4ccc(Cl)cc4)CC3)n2)cc1 (stereo not drawn) [GSK1379812] | 0%
CCc1ccc(-c2ccc3c(c2)-c2n[nH]cc2S(=O)(=O)N3C)cc1 | 0%
CC(=O)c1c(C)c2cnc(Nc3ccc(N4CCNCC4)cn3)nc2n(C2CCCC2)c1=O | 0%
Cn1cncc1C(=O)NC1CCN(c2ccnc(Nc3ccc(F)cc3)n2)C1 (stereo not drawn) [GSK1379717] | 3%
CNc1cc(-c2ccc3c(N)n[nH]c3c2)nc(N)n1 [GSK2224810] | 0%
CN1c2ccc(-c3ccc(C(N)=O)cc3)cc2-c2[nH]ncc2S1(=O)=O | 0%
COc1ccc(-c2coc3ccc(-c4nnc(C)o4)cc23)cc1 | 17%
Cc1ccc(NC(=O)Nc2ccccc2F)cc1-c1ccc(C(=O)Nc2ccncc2)cc1 [GSK1398477] | 24%
O=C(Nc1n[nH]c2nc(-c3ccco3)c(Br)cc12)C1CCN(Cc2ccccc2)C1.O=C(O)[C@H](O)[C@@H](O)C(=O)O (stereo not drawn) [SB-742034] | 8%
FC(F)(F)c1ccccc1-c1cc(-c2c[nH]nc2-c2ccccn2)ccn1 [GW679396] | 0%
COc1nccc(-c2c(-c3ccc(F)cc3)ncn2CCCN2CCOCC2)n1 [SB-282852] | 0%
COc1cccc(CNC(=O)NC2CCN(c3ccnc(Nc4ccc(F)cc4)n3)C2)c1 (stereo not drawn) [GSK1379723] | 22%
COC(=O)C(NC(=O)NC1CCN(c2ccnc(Nc3ccc(F)cc3)n2)C1)c1ccccc1 (stereo not drawn) [GSK1379712] | 0%
CNCc1ccc2nc(NC(=O)c3ccc(C(C)(C)C)cc3)cn2c1 | 7%
Cc1ccc(NC(=O)Nc2ccc(Cl)cc2)cc1-c1ccc(C(=O)Nc2ccncc2)cc1 [GSK1398472] | 6%
Cn1cncc1-c1cc2c(Nc3ccc(OCc4ccccc4)cc3)ncnc2cn1 [GW281179] | 5%
Fc1ccc(-c2nc3n(c2-c2ccncc2)CCS3)cc1 [GI98581] | 38%
COc1ccc(CSc2nnc(-c3ccc4ncsc4c3)o2)cc1C(F)(F)F | 0%

SMILES | %Inh
Cc1ccc(NC(=O)Nc2ccccc2)cc1-c1ccc(C(=O)Nc2ccncc2)cc1 [GSK1398471] | 0%
COc1ccc2cc(-c3nc(-c4ccccc4C(C)C)[nH]c3-c3ccncc3)ccc2c1 [SB-660566] | 15%
O=C1NC(=O)C(c2ccc(Cl)cc2)=C1Nc1cccc(Cl)c1 [SB-317651] | 0%
CC(C)c1cc(-c2ccc3c(N)n[nH]c3c2)nc(N)n1 [GSK2250882] | 0%
Cc1c(Cn2c3ccccc3n3c(=O)cc(N4CCOCC4)nc23)cccc1C(F)(F)F [GSK2306394] | 0%
COC(=O)C(Cc1ccccc1)NC(=O)NC1CCN(c2ccnc(Nc3ccc(F)cc3)n2)C1 (stereo not drawn) [GSK1379714] | 0%
CS(=O)(=O)Cc1ccc(Nc2nccc(-c3c(-c4cccc(NC(=O)C5CCCCC5)c4)nn4ncccc34)n2)cc1 [GSK350559] | 25%
Nc1nccc(-c2c(-c3ccc(F)cc3)ncn2C2CCN(Cc3ccccc3)CC2)n1 [SB-219980] | 0%
CC(C)c1ccc(O)cc1Nc1ccnc2ccc(C(F)(F)F)cc12 [GW482059] | 0%
CNc1nc(-c2ccc3c(N)n[nH]c3c2)cc(N2C[C@@H](C(=O)NC3CCCCC3)OC[C@H]2C)n1 [GSK2375584] | 0%
CCn1c(-c2ccccc2)nc2cnccc21 [SB-733416] | 35%
CCCCc1nn2ncccc2c1-c1ccnc(NC2CC2)n1 [GW684374] | 0%
Nc1cccc(-c2ccc3c(N)n[nH]c3c2)n1 [GSK2192730] | 0%
CS(=O)(=O)CCNCc1nc(-c2ccc3ncnc(Nc4ccc(OCc5ccccc5)c(Cl)c4)c3c2)cs1.Cl [GW582764] | 9%
COc1cccc(NC(=O)Nc2ccc(C)c(-c3ccc(C(=O)Nc4ccncc4)cc3)c2)c1 [GSK1398474] | 15%
CC[C@@H]1CO[C@H](C(=O)Nc2ccccc2)CN1c1cc(-c2ccc3c(N)n[nH]c3c2)nc(NC)n1 [GSK2376236] | 0%
COc1ccc(CSc2nnc(-c3ccc4nccn4c3)o2)cc1C(F)(F)F | 4%
Nc1ncnc2occ(-c3ccc4c(c3)CCN4C(=O)Cc3cc(F)ccc3F)c12 [GSK2645446] | 0%
